Assay outcomes (PubChem)
CHT allo act – allosteric activators of human choline transporter CHT; Q9GZV3; CHT-expressing cells, membrane potential dye, choline EC20; hits give high values; LV-AA mutant CHT in HEK293 cells; B-score at 10 µM; 310,000 compounds, 0.49% hits; AID 488977;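 active means initial fluorescence not abnormally high and integrated response B-score, plate-corrected, over 3 SD above library mean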
Target sequence (Q9GZV3 whole entry, looked up): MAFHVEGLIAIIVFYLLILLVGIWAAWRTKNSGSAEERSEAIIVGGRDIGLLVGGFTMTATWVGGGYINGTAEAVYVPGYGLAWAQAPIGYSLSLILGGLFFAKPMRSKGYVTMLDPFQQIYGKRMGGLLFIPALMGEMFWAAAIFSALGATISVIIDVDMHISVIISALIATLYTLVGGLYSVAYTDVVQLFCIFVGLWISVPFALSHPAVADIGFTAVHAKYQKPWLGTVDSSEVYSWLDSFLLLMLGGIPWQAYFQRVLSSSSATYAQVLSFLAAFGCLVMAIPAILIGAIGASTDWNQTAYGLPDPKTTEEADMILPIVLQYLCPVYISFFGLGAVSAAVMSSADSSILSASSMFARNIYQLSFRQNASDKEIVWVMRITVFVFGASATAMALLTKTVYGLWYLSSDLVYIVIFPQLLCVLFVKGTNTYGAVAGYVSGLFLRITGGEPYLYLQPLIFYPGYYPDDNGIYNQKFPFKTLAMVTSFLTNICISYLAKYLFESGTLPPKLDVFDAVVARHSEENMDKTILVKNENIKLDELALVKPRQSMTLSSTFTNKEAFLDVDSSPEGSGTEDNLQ
A1 inh – inhibitors of the anti-apoptotic protein A1, read as caspase activation. 330,000 compounds, 0.066% hits. caspase activation, % (concentration not given with the values). AID 2462. MEF A1-2A-BIM cells, Caspase-Glo 3/7 luminescence, 3 h; percent of clofoctol response, vehicle zero;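 active means over half of replicate activation scores above 10%, or exactly half above 10 with the replicate mean above 10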
NLRP3 yeast inh – blocks the NALP3 inflammasome reconstituted in yeast; inhibition, % at 10 µM; Yeast reconstituted NLRP3/ASC/caspase-1, beta-gal luminescence, 24 h; 330,000 compounds, 0.39% hits;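 active means inhibition of 50% or more; inactive means inhibition below 50%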
Mot1-301 SUMO – blocks SUMOylation pathway, rescuing yeast Mot1-301 growth; S. cerevisiae Mot1-301 growth rescue, ATP luminescence, 38.5C; percent above DMSO median, 100 means doubled; growth rescue, % at 18.8 µM; 320,000 compounds, 1% hits; AID 2716;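 active means every valid replicate shows activation above 250% relative to neutral control wells; inactive means the rest, any valid replicate at or below 250%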
NALP1 inh – inhibitors of NALP1 inflammasome in yeast; S. cerevisiae NALP1/ASC/caspase-1 growth, X-gal OD620, 72 h; inhibition, % at 10 µM; 280,000 compounds, 0.61% hits; AID 2071; in the data active means inhibition mostly above about 24%, no sharp cut-off; inactive means mostly below about 32%
CHT inh – inhibits the human high affinity choline transporter. CHT-expressing cells, membrane potential dye, choline response; hits give low values. B-score at 10 µM. Q9GZV3. 310,000 compounds, 0.86% hits;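 active means B-score over 3 SD under the library average, and starting fluorescence ratio not unusually high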;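 further: choline stimulus applied at its EC90 after an EC20 pre-addition; B-score computed on integrated fluorescence ratio after choline addition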
Mot1 SUMO dose – inhibits SUMO pathway, affecting Mot1-301 yeast growth. shares compounds with Mot1-301 SUMO. S. cerevisiae Mot1-301 galactose growth, ATP luminescence, 24 h; -100 = growth of slx-deleted rescue strain. growth activity, percent, % at 42 µM. 2,300 tested, under 10 active;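 active means Signal drops as the depositor expects, and the fitted half-maximal dose is no more than ten times the top valid tested dose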;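 further: more negative values mean stronger growth rescue toward the control strain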
Numbers stand for hits; . = inactive; / = not tested or not shown; + = active, no number. Sampled rows, rich in hits. Any-hit rate of the full collection: about 3%.

SMILES	CHT allo act	A1 inh	NLRP3 yeast inh	Mot1-301 SUMO	NALP1 inh	CHT inh	Mot1 SUMO dose
CCC(C)NC(=O)CSc1nnc(-c2cc(-c3ccc(C)cc3)nc3ccccc23)n1N (centres undefined)	.	.	.	971	.	.	.
COc1ccc(NC(=O)C2CCCN(C(=O)Nc3cccc(OC)c3)C2)cc1 (centres undefined)	.	.	.	380.9	.	.	.
CN(C)CCNC(=O)c1c(O)c2c([nH]c1=O)CCCC2	.	.	.	630	.	.	.
COc1ccc(-c2nnc(-c3cc4c(ccc5ccccc54)oc3=O)o2)cc1	.	.	.	574.1	.	.	.
COc1cccc(/C=N/NC(=O)CCn2cnc3ccccc32)c1	.	.	.	479	.	.	.
O=C(NNC(=O)C1CCCC1)c1cc([N+](=O)[O-])cc([N+](=O)[O-])c1	/	.	.	.	/	/	/
N#Cc1ccc(Oc2ccc(S(=O)(=O)N3CCCCC3)cn2)cc1	.	.	.	764.0	/	.	.
O=C(Cn1nnc(-c2ccc(Cl)cc2)n1)NC1CCN(Cc2ccccc2)CC1	.	.	.	.	.	.	/
COc1ccc(NC(=O)Cn2nnc(C(=O)Nc3ccc(F)c(Cl)c3)c2N)cc1	.	.	.	477	.	.	.
CCC(=O)N1CCc2cc(S(=O)(=O)CCC(=O)Nc3cccc(C)n3)ccc21	.	.	.	+	.	.	.
C[n+]1c2n(c3ccccc31)N=C(c1ccc(Br)cc1)CS2	.	.	.	.	.	.	/
CC(C)CCN1CCN(Cc2ccon2)CC1CCO (centres undefined)	.	.	.	.	.	.	/
CCCN1C(=O)c2ccccc2NC1c1ccc(C)cc1 (centres undefined)	.	.	.	458	.	.	.
COc1ccc(-c2cc(C(=O)Nc3c(F)cc(F)cc3Br)no2)cc1	.	.	.	.	.	.	/
CN(C)P(=O)(Nc1cccc2ccccc12)Nc1cccc2ccccc12	/	.	.	.	/	/	/
c1ccc(OCCSc2nnc3sc4ccccc4n23)cc1	.	.	.	.	.	.	/
COc1ccc2[nH]c3c(N4CC(C)OC(C)C4)ncnc3c2c1 (centres undefined)	.	.	.	.	.	.	/
CCOc1ccccc1CN1CCNC(=O)C1CC(=O)NCCCn1cccn1 (centres undefined)	.	.	.	.	.	.	/
O=S(=O)(c1ccc(Cl)cc1)N1CCN(CCc2ccncc2)CC1	.	.	.	.	.	.	/
CC12CC3(C)CC(C)(C1)CC(C(=O)NC(=S)N1CCCC1)(C2)C3	.	.	.	765.6	.	.	.
CCOc1ccccc1NC(=O)CSc1nc2cccnc2n1C	.	.	.	.	.	.	/
CCCOC(=O)c1ccc(O)c(OC)c1	.	.	.	398	.	.	.
C/C=C1\NC(=O)[C@H](C)NC(=O)[C@@H](NC(=O)[C@@H](Cc2ccc(O)cc2)NC(=O)[C@@H](NC(=O)/C(C)=C/C)C(C)C)[C@@H](C)OC(=O)[C@H](CCCCc2ccc(O)cc2)NC(=O)[C@@H](CCC(=O)O)NC1=O	/	/	.	/	/	/	/
COc1ccc(C(=O)CC(=O)C(=O)Nc2ccc(C)c(Cl)c2)cc1	.	.	/	918	.	.	.
CCOc1ccc(NC(=O)CN(C)C(=O)c2ccc(OCc3ccccc3)c(OC)c2)cc1OCC	.	.	.	540	/	.	.
SMILES	CHT allo act	A1 inh	NLRP3 yeast inh	Mot1-301 SUMO	NALP1 inh	CHT inh	Mot1 SUMO dose
O=C1CCCN1CCC1CCN(C2CC(=O)N(c3ccc(Cl)cc3)C2=O)CC1 (centres undefined)	.	.	.	503	.	.	.
CC(C)(C)C(=O)NC(=S)N1CCCC1	.	.	.	.	.	.	/
O=C(NCc1ccc(F)cc1)c1cccnc1C(=O)O	.	.	.	.	.	.	/
CC(C)c1ccc(OCC(=O)NCc2ccccc2)cc1	.	.	.	.	.	.	/
O=C(O)C1CCCN1C(=O)c1cncc(Br)c1 (centres undefined)	.	.	.	+	.	.	.
Cc1c(O)ccc(C(=O)CN2C(=O)c3ccccc3C2=O)c1O	.	.	.	876	.	.	.
O=C1CN(C(=O)COC(=O)COc2ccc3c(c2)CCC3)c2ccccc2N1	.	.	.	586	.	.	.
COc1ccccc1OCCCCCCN1CCOCC1	.	.	.	.	.	.	/
O=C1CC2C(CC(OC(=O)c3ccc(-c4ccccc4)cc3)C2CO)O1 (centres undefined)	.	.	.	.	.	.	/
O=[N+]([O-])c1nn(-c2ccc3c(c2)OCCO3)n(O)c1=Nc1ccc(Cl)cc1	.	.	.	.	.	.	/
Cc1cc(CNC(=O)C2CCC(=O)N(Cc3ccccc3F)C2)on1 (centres undefined)	.	.	.	654	.	.	.
C[C@H](NC(=O)OC(C)(C)C)C(=O)NCC1CCC(C(=O)N[C@@H](Cc2ccccc2)C(=O)O)CC1 (some centres undefined)	.	.	.	477	.	.	.
Cc1nnc(SCC(=O)NC(C)(C)C)n1NCc1ccc(N(C)C)cc1	.	.	.	.	.	.	/
CCC(CC(C)(C)O)C(=O)NNC(=S)Nc1ccccc1 (centres undefined)	.	.	.	.	33	.	/
CC(C)CN1C(=O)C(=O)N(CC(=O)c2ccc3c(c2)CCCC3)C1=O	/	.	.	.	/	/	/
O=C(CS(=O)c1ccc(C(F)(F)F)cc1[N+](=O)[O-])Oc1ccc(Cl)cc1 (centres undefined)	.	.	.	380	.	.	.
Cc1ccc(C(=O)Nc2nc(-c3ccc(F)cc3)cs2)o1	.	.	.	410.3	.	.	.
Cc1ccc(C(C[N+](=O)[O-])c2c(C)[nH]n(-c3ccccc3)c2=O)cc1 (centres undefined)	.	.	.	401	105	.	.
Cc1ccc(C(=O)NC(=C(Cl)Cl)S(=O)(=O)c2ccc(C)cc2)cc1	.	.	.	.	.	.	/
N=c1ncn(CC(O)CO)c2nc(N3CCOCC3)[nH]c12 (centres undefined)	.	.	.	456.9	.	.	.
CN1CCN(C(c2cccc(C(F)(F)F)c2)c2nnnn2Cc2ccccc2)CC1 (centres undefined)	.	.	.	.	.	.	/
CC1CC(C)CN(CC(O)COCc2ccccc2F)C1 (centres undefined)	.	.	.	.	.	.	/
O=C(CCc1ccccc1)N1CCN(c2ccc([N+](=O)[O-])cc2)CC1	.	.	.	.	.	.	/
CC(=O)N1CCc2cc(S(=O)(=O)NCCC(=O)Nc3cc(C)cc(C)c3)ccc21	.	.	.	.	40	.	/
CN(CC(=O)N1CCc2[nH]c3ccc(F)cc3c2C1)CC1OCCO1	.	.	.	736	.	.	.
